Compound activity from PubChem BioAssay.
In the library only some 4.8% were active in any assay of this set; here they are far more common.
SKKanGAS inh – S. pyogenes SKKanGAS growth inhibitors in kanamycin, primary screen, streptokinase expression inhibitor project, SKKanGAS strain, BacTiter-Glo luminescence. inhibition, % at 7.5 µM. actives 1.3% (n = 300,000). AID 1662, 2009. 6 h;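 active = mean replicate score, as percent of positive control median, at least 50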;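 note: strain carries kanamycin resistance gene driven by streptokinase promoter and grows in 40 µg/ml kanamycin; loss of luminescence reflects streptokinase promoter inhibition or plain growth inhibition; 0% = median of DMSO wells and 100% = positive control at its reference dose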
tim10-1 inh – growth inhibitors of tim10-1 mutant yeast, primary screen, luminescence, uHTS | S. cerevisiae tim10-1 ts strain growth, BacTiter-Glo, 24 h | inhibition, % at 20 µM | actives 2.2% (n = 330,000);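 active = inhibition of at least 40%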;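 note: mutant grown at 25 °C; 0% = DMSO wells with yeast and 100% = wells holding no yeast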
tim23-1 inh – growth inhibitors of tim23-1 mutant yeast, primary screen, luminescence, uHTS | S. cerevisiae tim23-1 growth, BacTiter-Glo luminescence, 24 h | inhibition, % at 20 µM | actives 1.3% (n = 330,000);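 active = growth inhibition of the mutant yeast at or above 50%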;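 note: temperature-sensitive mutant grown at 25 °C; plate controls were DMSO-treated mutant yeast for no effect and medium wells lacking yeast for full effect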
PfHsp90 set2 – growth inhibition of PfHsp90-expressing yeast, primary screen, antimalarial PfHsp90 inhibitor project, S. cerevisiae, BacTiter-Glo luminescence, single point, set 2. BacTiter-Glo ATP, 48 h; yeast lacking PDR1 and PDR3 efflux regulators. inhibition, % at 9.4 µM. actives 0.32% (n = 310,000);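 active = every replicate shows inhibition above about 80%, whatever the replicate mean, limit read from the data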;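 note: 0% = DMSO neutral controls and 100% = 20 µM radicicol positive controls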
TIM10 inh – growth inhibitors of isogenic TIM10 control yeast, primary screen, counter-screen for tim10-1 yeast inhibitor project, luminescence, uHTS | actives 1.4% (n = 330,000) | inhibition, % at 10 µM | S. cerevisiae TIM10 strain growth, BacTiter-Glo luminescence, 24 h;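 active = inhibition of 40% or more at the single tested concentration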;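 note: wild-type TIM10 isogenic control strain grown at permissive 25 °C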
NALP1 yeast inh – NALP1 inflammasome inhibitors in reconstituted yeast, colorimetric, S. cerevisiae, triplicate retest; actives 0.61% (n = 280,000); inhibition, % at 10 µM; S. cerevisiae NALP1/ASC/caspase-1 growth, X-gal OD620, 72 h; AID 2071, 2009; in the data active = inhibition mostly above about 24%, no sharp cut-off; inactive = mostly below about 32%
tim10-1 confirm – growth inhibitors of tim10-1 mutant yeast, confirmation, single concentration, luminescence, S. cerevisiae; inhibition, % at 20 µM; actives 56% (n = 7,400); shares compounds with tim10-1 inh; S. cerevisiae tim10-1 ts strain growth, BacTiter-Glo, 24 h;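 active = inhibition of yeast growth at or above a set limit in either of two repeat tests at 20 µM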;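 note: tim10-1 mutant grown at permissive 25 °C to find synthetic lethal compounds; 0% = DMSO yeast wells and 100% = medium wells without yeast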
An asterisk follows results filed as active; . = no result given.

SMILES	SKKanGAS inh	tim10-1 inh	tim23-1 inh	PfHsp90 set2	TIM10 inh	NALP1 yeast inh	tim10-1 confirm
CCc1cc(=O)oc2c3c(cc(OCC(=O)NCc4ccncc4)c12)OC(C)(C)CC3	1	3	11	-3	2	-2	.
Cc1ccc(-c2csc(N(CCO)CCCn3c(C(F)(F)F)nc4ccccc43)n2)cc1	33	44*	-5	-25	-11	7	15
COc1ccccc1N1CCN(C(=O)c2oc3cc(C)cc(C)c3c2C)CC1	10	45*	30	-6	28	-25	28
COc1ccc(-c2[nH]c(-c3ccc4c(c3)OCO4)nc2-c2ccccc2)cc1	25	54*	49	59	22	12	28
Cc1ccc(/C=N/n2cnc3sc(C)c(C)c3c2=O)o1	3	14	5	-18	3	15	.
CCN(CC(=O)Nc1ccccc1OC)C(=O)c1ccc(NS(=O)(=O)c2ccc(C(C)=O)cc2)cc1	8	-10	-3	-8	-6	44*	.
Cc1ccccc1C(=O)Nc1cccc(C(=O)N/N=C/c2cc(Cl)cc([N+](=O)[O-])c2O)c1	11	41*	8	-39	18	0	22
COc1cc(Br)cc(/C=C/c2ccc3cccc(O)c3n2)c1O	101*	49*	41	-65	20	15	38*
[N-]=[N+]=NC[C@H](Cc1ccccc1)N1CC[C@@H](O)CCC1=O	-3	-2	8	-14	-7	4	.
CN(C(=O)COC(=O)CCc1c[nH]c2ccccc12)c1ccccc1	-5	43*	41	37	19	.	26
COc1cc(Br)ccc1C1CC(=O)C(C)C(c2ccc(Br)cc2OC)N1 (stereo not given)	32	53*	26	23	20	15	10
CCOC(=O)/C=C/C(=O)Nc1nccs1	17	43*	34	19	32	46*	40*
Cc1ccc2cc(CN(Cc3nnnn3Cc3ccco3)CC3CCCO3)c(=O)[nH]c2c1C (stereo not given)	-2	-5	17	-12	-6	.	.
C=C1CCC[C@]2(C)C[C@H]3OC(=O)C(CNCCN(C)C)[C@H]3CC12 (stereo not given in full)	-2	46*	33	-26	16	2	44*
Cc1ccc(OC(=S)Nc2ccc(F)cc2)cc1	-1	7	0	.	1	-2	.
CC(C)N(Cc1ccccc1)C(=O)c1ccc2c(c1)OCO2	27	20	14	-7	16	11	.
Cc1ccc(C(=O)Oc2ccc(Cl)c3cccnc23)cc1[N+](=O)[O-]	51*	41*	39	-19	10	7	22
CC(C)OC(=O)c1ccc2nc3ccccc3nc2c1	15	41*	20	-102	2	28	11
CCOc1ccc(NC(=O)c2ccccc2NC(=O)CN2CCN(C(C)=O)CC2)cc1	2	12	19	-5	2	.	.
O=C(NC1CC1)c1ccc(CS(=O)c2ccc(Br)cc2)o1 (stereo not given)	-9	5	-10	-9	0	4	.
O=C(Nc1cccc2cccnc12)c1ccc2c(c1)OCCO2	8	41*	41	1	12	27	30
COc1ccc(/C(N)=N/OC(=O)C2CCCCC2)cc1	1	51*	25	0	34	9	31*
O=C(Nc1ncccn1)c1ccc([N+](=O)[O-])cc1[N+](=O)[O-]	2	-5	5	-10	14	.	.
O=C1C=CCC(/C=C/c2ccccc2)O1 (stereo not given)	3	55*	40	.	35	47*	27
COc1cccc2c1Oc1ncccc1N(C(=O)CCC(=O)NCc1ccccc1)C2	3	-3	-11	-5	-5	7	.
SMILES	SKKanGAS inh	tim10-1 inh	tim23-1 inh	PfHsp90 set2	TIM10 inh	NALP1 yeast inh	tim10-1 confirm
S=C(NCC1CCCCC1)Nc1cccnc1	3	53*	31	18	16	10	43*
CC(C)(C)c1ccc2c(c1)OC(C(=O)N/N=C\c1ccc[nH]1)CO2 (stereo not given)	-3	42*	34	0	-41	-25	-103
O=C(Nc1ccccc1Cl)C1C(c2ccccc2)C1(Cl)Cl (stereo not given)	33	23	40	-12	5	20	.
CCOC(=O)c1sc(=NC(=O)CCS(=O)(=O)c2ccccc2)n(C)c1C	-5	5	6	-37	-9	-7	.
Cc1ccc(C(=O)c2ccccc2C(=O)Nc2ccccc2)cc1	-2	20	35	1	10	.	.
COC(=O)c1cc(NC(=O)c2cccnc2)cc(C(=O)OC)c1	0	13	16	-6	7	-1	.
CC#CCN1c2ccccc2[C@]23C[C@@H](C(=O)OC)N(C(=O)NCCBr)C2=NC(C(=O)OC)=C(C(=O)OC)[C@H]13	1	5	16	-12	3	.	.
CCN(CC)C(=O)N1CCN(S(=O)(=O)c2ccc(C)cc2)CC1	0	15	14	.	2	-6	.
O=C(Nc1nccs1)C1CCN(S(=O)(=O)c2cnc[nH]2)CC1	5	-4	-2	5	-19	-1	.
Clc1ccc(COc2cccc(CNCc3ccncc3)c2)cc1	0	-15	-8	18	-30	13	.
Cc1c(C(=O)/C=C/c2cccs2)oc2ccc(F)cc12	-8	45*	31	-24	30	7	38*
CC(C)c1ccc(/C=C/C(=O)CCC(=O)O)cc1	-7	41*	33	-36	7	12	24
Cc1ccc(-n2nnnc2-c2cnn(-c3ccc(F)cc3)c2C(F)(F)F)cc1	-6	41*	28	33	6	-56	3
Oc1ccccc1-c1cc(C(F)(F)C(F)F)nc(-c2ccccc2)n1	6	11	2	19	-3	12	.
CCOC(=O)C1=NN(C(=O)Cc2ccccc2)C(O)(c2ccc(Cl)cc2)C1 (stereo not given)	-4	42*	43	0	24	9	32*
CCCCCCCNC1=CC(=O)CC(c2ccco2)C1 (stereo not given)	-7	50*	30	-98	-9	0	14
Cc1ccccc1NC(=O)Cc1nc(COC(=O)COc2ccc(C(C)(C)C)cc2)cs1	.	24	34	15	15	.	.
O=C(O)c1ccc(Oc2cc(Oc3ccc(C(=O)O)cc3)cc([N+](=O)[O-])c2)cc1	8	34	9	-43	4	24	.
O=C(c1cc(C2CC2)nn1-c1ccccc1)N1CCN(c2ccccn2)CC1	.	42*	30	-23	13	.	4
